Hits are enriched below; roughly 10% of the tested compounds scored in any of these assays.
G9a inh: G9a (human) methyltransferase inhibition; Q96KQ7; G9a H3K9 monomethylation, AlphaScreen, 2 h; Potency, µM (titrated, usually from 102 µM), most hits filed as inhibitors; hit rate 8.8% among 350,000; AID 504332; also: nearly all actives have a fitted effect of over 75% in size
Target sequence (Q96KQ7 913-1193 limits assumed): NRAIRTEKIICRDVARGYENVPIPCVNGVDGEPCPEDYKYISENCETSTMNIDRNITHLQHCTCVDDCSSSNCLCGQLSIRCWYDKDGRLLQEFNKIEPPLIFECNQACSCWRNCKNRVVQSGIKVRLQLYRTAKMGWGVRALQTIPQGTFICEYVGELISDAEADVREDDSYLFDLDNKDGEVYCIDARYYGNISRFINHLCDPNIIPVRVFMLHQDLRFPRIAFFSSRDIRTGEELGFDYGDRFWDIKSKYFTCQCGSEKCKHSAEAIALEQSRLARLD
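Step 1: enzyme (final 20 nM) with compound, 15 min RT. Step 2: substrate peptide 500 nM and SAM 20 uM, 2 h RT. Step 3: anti-H3K9me1 antibody and AlphaScreen beads, 10 min, then plate read.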
GLS inh: glutaminase GLS (human) inhibition; GLS enzymatic activity, qHTS titration; Potency, µM (series often up to 45.5 µM), hits mostly inhibitors; hit rate 0.21% among 410,000; AID 624170
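Assay buffer: 45 mM KH2PO4 pH 8.2, 0.02% Tween-20. hKGA acts on L-glutamine (1 mM solution added); product glutamate is reported by an oxidase/peroxidase Amplex Red coupling, with fluorescence taken at baseline and 30 min.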
JMJD2A Tudor inh: JMJD2A Tudor domain (human) inhibition; AID 504339; Potency, µM (titrated, usually from 114 µM), most hits filed as inhibitors; hit rate 4.4% among 390,000; O75164; AlphaScreen JMJD2A-Tudor / H3K4me3 peptide binding; also: nearly all actives have a fitted effect of over 50% in size
HP1b binding inh: blocks HP1-beta chromodomain binding to methylated histone tails. P83916. hit rate 0.56% among 390,000. AlphaScreen HP1-beta / biotin-H3K9me3 peptide binding. Potency, µM (highest dose often 114 µM), usual class: inhibitors; also: nearly all actives have a fitted effect of over 70% in size
Target sequence (P83916 whole entry, looked up): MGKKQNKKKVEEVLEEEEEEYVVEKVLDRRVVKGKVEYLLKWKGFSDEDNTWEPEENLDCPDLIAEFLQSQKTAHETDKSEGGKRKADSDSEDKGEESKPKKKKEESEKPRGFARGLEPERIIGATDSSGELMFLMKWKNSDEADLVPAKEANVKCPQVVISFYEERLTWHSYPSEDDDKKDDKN
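Compound inhibition of the preformed complex between 50 nM HP1-beta and 50 nM biotinylated H3K9me3 peptide was read by AlphaScreen. Buffer was PBS pH 7.4 with 0.01% Tween-20. Incubations ran 30 min at room temperature, with 10 ug/mL donor/acceptor beads.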
BAZ2B block: blocks human BAZ2B; AID 504333; hit rate 4.4% among 360,000; Q9UIF8; AlphaScreen BAZ2B-H3K14Ac peptide displacement; Potency, µM (highest dose often 114 µM), hits mostly inhibitors; also: nearly all actives have a fitted effect of over 60% in size
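AlphaScreen displacement: compounds (up to 110uM) incubated 30 min at room temperature with a preformed 50 nM BAZ2B/50 nM biotinylated H3K14Ac peptide complex in PBS pH 7.4 with Tween-20. Donor and acceptor beads at 10 ug/mL final added, 20 min light-protected before reading.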
Each line names hits and unclear results; the compound was inactive in the other large screens. Calls follow the shape of the dose curve; as a rule, active = well fitted curve in the direction sought with a large enough effect; inconclusive = small, poorly fitted or top-dose-only effect, or another doubt; inactive = no such curve, though single readings can be large; an effect the other way counts as inactive or inconclusive.

Cc1sc(-c2ccccn2)nc1OC(=O)c1ccc(Cl)cc1	G9a inh inconclusive, JMJD2A Tudor inh 25µM
CSc1ccc(S(=O)(=O)NCCCn2ccnc2)cc1	none
COc1ccc(O)c(/C=N/NC(=O)c2c(C)nnn2-c2nonc2N)c1	G9a inh 79µM, JMJD2A Tudor inh inconclusive, BAZ2B block inconclusive
COc1ccc(-n2c(C)nc3cc(C(=O)NCc4ccc5c(c4)OCO5)ccc32)cc1	none
CCN(c1ccccc1)S(=O)(=O)c1ccc(Cl)c(NC(=O)CN(C)C2CCN(C)CC2)c1	G9a inh 11µM, JMJD2A Tudor inh inconclusive, HP1b binding inh inconclusive, BAZ2B block 22µM
COc1ccccc1NC(=S)NNC(=O)c1ccc(Cl)cc1Cl	G9a inh 20µM
CCC(=O)Nc1nonc1-c1nc2ccccc2n1Cc1ccc(Cl)c(Cl)c1	none (no result: G9a inh, BAZ2B block)
N[C@H]1CN(c2c(F)cc3c(=O)c(C(=O)O)cn(C4C[C@@H]4F)c3c2Cl)CC12CC2 (stereo not given in full)	none (no result: G9a inh, JMJD2A Tudor inh, HP1b binding inh, BAZ2B block)
Cc1ccc(S(=O)(=O)N/N=C/c2ccccc2F)cc1[N+](=O)[O-]	G9a inh 11µM, BAZ2B block inconclusive
NS(=O)(=O)c1ccc(CCNC(=O)c2cccc([N+](=O)[O-])c2)cc1	none (no result: G9a inh)
COCC(=O)Nc1ccc(N2CCCC2)c(S(=O)(=O)Nc2ccccc2OC)c1	none
CC(C)N1C(=O)/C(=C/c2nc3ccccc3c(=O)n2-c2ccccc2)c2ccccc21	G9a inh 10µM, JMJD2A Tudor inh 20µM, HP1b binding inh 25µM, BAZ2B block 35µM
O=C(O)c1cc(-c2ccccn2)n[nH]1	BAZ2B block 44.7µM (no result: GLS inh)
Cc1cccc(N2C(=O)CC(Sc3nc(C)cc(C)n3)C2=O)c1 (stereo not given)	G9a inh inconclusive, BAZ2B block inconclusive
CCOC(=O)N1CCN(S(=O)(=O)c2ccc(C(=O)Nc3nnc(CSC)o3)cc2)CC1	JMJD2A Tudor inh 44.7µM, BAZ2B block 79.4µM
CC1(C(=O)NS(=O)(=O)c2cccc(C#N)c2)CCN1C(=O)Cc1ccccc1 (stereo not given)	none (no result: G9a inh, JMJD2A Tudor inh, HP1b binding inh, BAZ2B block)
O=C(Cc1cccs1)Nc1ccc(S(=O)(=O)N2CCCC2)cc1	G9a inh inconclusive, JMJD2A Tudor inh inconclusive, BAZ2B block 50µM
COc1ccc(C2C=C(c3ccc(Br)cc3)Nc3nc(N4C(=O)CCC4=O)nn32)cc1 (stereo not given)	G9a inh 35µM, JMJD2A Tudor inh inconclusive, BAZ2B block inconclusive
COc1ccc2c(c1)sc1nc(=O)ccn12	none
CCCCNC(=O)CCn1c(=O)c2ccccc2n(CC(=O)Nc2ccccc2OCC)c1=O	none
COc1ccc(C2c3[nH]c4ccccc4c3C[C@H]3C(=O)N(C4CCN(Cc5ccccc5)CC4)CC(=O)N23)cc1OC (stereo not given in full)	G9a inh 13µM, JMJD2A Tudor inh inconclusive, BAZ2B block inconclusive
O=C(Cc1ccccc1F)OCC(=O)N1CCN(C(=O)c2ccco2)CC1	none
CC(Sc1nc(N2CCOCC2)c2c(c1C#N)CC(C)(C)OC2)C(=O)Nc1ccccc1 (stereo not given)	G9a inh 5.6µM
Fc1cc2nccnc2cc1N1CCSCC1	none
COc1ccccc1NC1=C(N2CCCCC2)C(=O)c2ccccc2C1=O	G9a inh 6.3µM, JMJD2A Tudor inh 40µM, HP1b binding inh inconclusive, BAZ2B block 32µM
Cc1nc(SCCOc2ccccc2)[nH]c(=O)c1Cc1ccccc1	none
CCOC(=O)/C=C/C(=O)Nc1ccc(S(=O)(=O)N(C)c2ccccc2)cc1	G9a inh 45µM
O=C(CC1C(=O)NCCN1CC1CCCCC1)NCc1ccc(F)cc1F (stereo not given)	none (no result: G9a inh)
O=[N+]([O-])c1ccc(N2CCN(Cc3ccncc3)CC2)cc1	G9a inh 32µM, JMJD2A Tudor inh 22µM, HP1b binding inh inconclusive, BAZ2B block 50µM
N#C/C(=N\Nc1cccc(C(F)(F)F)c1)C(=O)c1csc(-c2cccnc2)n1	G9a inh inconclusive, GLS inh inconclusive, JMJD2A Tudor inh inconclusive, BAZ2B block 28µM
COc1ccccc1-c1sc2ccccc2c1-c1ccc(OCCN2CCOCC2)cc1	JMJD2A Tudor inh 50µM (no result: G9a inh, BAZ2B block)
CCOC(=O)c1cccc(NC(=O)C(C)n2c(C)c3cnn(-c4ccccc4)c(=O)c3c2C)c1 (stereo not given)	none
O=C(CN(CC1CCCO1)S(=O)(=O)c1ccc(S(=O)(=O)NC2CC2)cc1)Nc1ccccc1 (stereo not given)	none
CN(C)C(=O)CSc1ccc(S(=O)(=O)N2CCCC2)cn1	G9a inh 56µM
O=C1C(NS(=O)(=O)c2cccs2)=C(N2CCN(c3cccc(Cl)c3)CC2)C(=O)c2ccccc21	G9a inh inconclusive, JMJD2A Tudor inh 7.08µM, HP1b binding inh inconclusive, BAZ2B block 8.91µM
Cc1ccc2sc(N3CCN(CCNC(=O)c4ccco4)CC3)nc2c1C	G9a inh 45µM, JMJD2A Tudor inh inconclusive, BAZ2B block inconclusive
CCN(CC)c1ccc(C(=O)NC(=S)Nc2cc(S(=O)(=O)N3CCOCC3)ccc2-n2cncn2)cc1	none
O=C(CSc1nnc(Cc2ccccc2)o1)N1CCc2ccccc21	none
COC(=O)N1C(=O)[C@](Cc2ccccc2)(c2ccccc2)N1C(=O)OC	G9a inh 40µM
COC(=O)/C(=C/c1ccc2c(c1)c1ccccc1n2C)NC(=O)c1ccccc1	none
CCOC(=O)/C(C#N)=C/c1cn(CCC(=O)O)nc1-c1cccc(Br)c1	none
CC(=O)C1=C(C)Nc2ncnn2C1c1ccc(C)cc1 (stereo not given)	none
CCCCN1C(=O)C2(NNc3ccccc3O2)c2ccccc21 (stereo not given)	G9a inh inconclusive, JMJD2A Tudor inh inconclusive, BAZ2B block 45µM
Cc1cc(=O)n(C)c(=O)n1CCCCCN1CCCC1	G9a inh inconclusive, JMJD2A Tudor inh 2.5µM, HP1b binding inh inconclusive, BAZ2B block 50µM
C/C=C/c1ccc(OCCN2CCc3ccccc3C2)c(OC)c1	G9a inh 44.7µM, JMJD2A Tudor inh 0.891µM, HP1b binding inh inconclusive, BAZ2B block inconclusive
CCOc1ccc(N=Cc2c(O)cc(C)oc2=O)cc1	none
CCN(CC)CCN1C(=O)C(=O)/C(=C(/O)c2ccc(OC)cc2)C1c1ccco1 (stereo not given)	G9a inh 39.8µM
CCn1cc([N+](=O)[O-])nc1C	none
Cn1ccc(-c2cc(C(=O)O)c3ccccc3n2)n1	G9a inh 50µM, BAZ2B block inconclusive
Cc1ccc(Cn2c(=O)c3c(ncn3C)n(C)c2=O)cc1	none

Bioassay records deposited in PubChem BioAssay by National Center for Advancing Translational Sciences (NCATS).
